# Screening data (PubChem BioAssay)
# Shown is part of a subset that was picked to be rich in hits.
# Shiga toxin inh – blocks Shiga toxin action in Vero cells | Vero cells, Shiga toxin protein synthesis inhibition reporter | inhibition, % at 38.7 µM | hit rate 9.2% among 290,000; in the data active = inhibition mostly above about 28%, no sharp cut-off; inactive = mostly below about 43%; also: 0% is about no effect
# TbPYK inhibitor – blocks Trypanosoma brucei pyruvate kinase; Q57TT1; TbPYK enzyme, Kinase-Glo Plus ATP luminescence, 45 min; Potency, µM (doses to about 76.8 µM), for inactives: at the top dose activity, negative = inhibition, actives largely listed as inhibitors; hit rate 0.12% among 410,000; AID 624173; also: potency is read from the fitted curve at half-maximal effect; % is scaled to controls: 0 for no effect and ±100 for the full control effect; nearly all actives have a fitted effect of over 50% in size
#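 Enzyme and substrate buffer are dispensed first and compound is pin-transferred. ADP at 130 uM final then starts the reaction, which runs 45 min at room temperature. Detection reagent is added for 10 min before luminescence is imaged.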
# NS1 inh – blocks influenza NS1 protein function; Potency, µM (top dose mostly 46.1 µM), without a hit: at the highest dose activity, positive = more growth; hit rate 0.4% among 270,000; calls by dose curve; also: potency is read from the fitted curve at half-maximal effect; actives are rising curves; nearly all actives have a fitted effect of over 50% in size
#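 Read-out: OD600 growth recovery of NS1-expressing budding yeast. Cells grown overnight at 30C in -URA glucose medium, washed, resuspended and diluted 1:100 in 2% galactose assay medium, pH 6.0. Same strain lacking NS1 served as positive control.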
# CHX counter – counter-screen for Shiga toxin inhibitors: cycloheximide protein synthesis inhibition; cell reporter, cycloheximide protein synthesis inhibition counterscreen; max response, %; hit rate 12% among 300,000; AID 2314; in the data active = max response mostly above about 13%, no sharp cut-off; inactive = mostly below about 14%; also: read at 38.3 µM for the half of the compounds with a filed dose; 0% is about no effect
# SARS PLP yeast – SARS-CoV PLP inhibition in yeast; S. cerevisiae expressing SARS-CoV PLpro, growth rescue; Potency, µM (titrated, usually from 32.9 µM), for the others: top-dose activity, positive = growth rescue, actives largely listed as activators; AID 485353; hit rate 0.19% among 330,000; calls by dose curve; also: potency is read from the fitted curve at half-maximal effect; 0% is about no effect; nearly all actives have a fitted effect of over 55% in size
# LmPK inhibitor – blocks Leishmania mexicana pyruvate kinase activity. Q27686. purified LmPK, Kinase-Glo ATP luminescence, 1 h. Potency, µM (top dose mostly 57.5 µM), for the others: top-dose activity change, negative = inhibition, hits mostly inhibitors. hit rate 0.37% among 290,000. AID 1721; also: potency is read from the fitted curve at half-maximal effect; % is scaled to controls: 0 for no effect and ±100 for the full control effect
# Target sequence (Q27686 whole entry, looked up): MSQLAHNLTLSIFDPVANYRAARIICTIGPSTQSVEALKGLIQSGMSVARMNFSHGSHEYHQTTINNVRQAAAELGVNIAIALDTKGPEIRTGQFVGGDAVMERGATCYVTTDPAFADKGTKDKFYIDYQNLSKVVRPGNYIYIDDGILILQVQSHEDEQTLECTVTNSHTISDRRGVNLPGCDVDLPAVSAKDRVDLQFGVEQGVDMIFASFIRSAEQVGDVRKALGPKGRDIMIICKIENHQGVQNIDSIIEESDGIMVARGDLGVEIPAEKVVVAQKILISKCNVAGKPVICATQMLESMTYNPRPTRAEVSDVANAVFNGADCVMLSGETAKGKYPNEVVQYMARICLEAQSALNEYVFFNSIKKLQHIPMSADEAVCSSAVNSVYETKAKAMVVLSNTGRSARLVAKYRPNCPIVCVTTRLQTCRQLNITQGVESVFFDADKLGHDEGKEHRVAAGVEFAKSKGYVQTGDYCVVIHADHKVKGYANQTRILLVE
#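 Purified LmPK (0.1 nM) with 0.5 mM PEP and 0.1 mM ADP in imidazole buffer pH 7.2 with MgCl2/KCl, 1 h at room temperature. ATP formed was read by luciferase luminescence and normalized to no-enzyme and uninhibited controls.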
# The depositor's hits bear a star; ? = inconclusive; . = no result given. Unless noted, calls follow the shape of the dose curve; as a rule, active = well fitted curve in the direction sought with a large enough effect; inconclusive = small, poorly fitted or top-dose-only effect, or another doubt; inactive = no such curve, though single readings can be large; an effect the other way counts as inactive or inconclusive.
SMILES,Shiga toxin inh,TbPYK inhibitor,NS1 inh,CHX counter,SARS PLP yeast,LmPK inhibitor
CCN(c1ccc(NC(=O)COC(=O)c2cccs2)cc1)C(C)C,20,?,2%,38*,3%,-17%
O=C(O)c1cc(-c2ccccc2)n[nH]1,4,0%,9%,-2,18%,-8%
COc1ccc2nc(NC(=O)c3ccc(-c4cccc([N+](=O)[O-])c4)o3)sc2c1,31,.,?,10,-4%,10%
Cc1ccc(C(=O)Nc2nnc(CC(=O)N/N=C/c3ccncc3)s2)cc1,57*,-5%,.,30*,3%,10%
C=CCn1c(NCc2ccc(OC)cc2)nc2ccccc21,40*,-7%,-13%,18*,-2%,-10%
CCOC(=O)C1CCN(C(=O)Nc2ccc3nc(-c4ccco4)c(-c4ccco4)nc3c2)CC1,39,?,21%,-2,2%,-7%
CCN1CCN(S(=O)(=O)c2ccc(Cl)c(C(=O)NC(C)c3ccccc3Cl)c2)CC1 (stereo not drawn),.,0%,.,.,8%,.
Cc1oc2c(cc(NS(=O)(=O)c3ccc(Cl)cc3)c3ccccc32)c1C(=O)OCc1ccccc1,.,-4%,.,.,.,.
CCCNC(=O)c1ccc(SC)cc1OC,17,1%,-20%,12,-5%,4%
O=C(OCc1ccccn1)c1ccc(COc2ccccc2Cl)o1,34,1%,-96%,30*,1%,-2%
COc1ccccc1OC(C)C(=O)Nc1ccccc1C(=O)NCC1CCCO1 (stereo not drawn),-8,-22%,0%,-4,-12%,-6%
CCOCCCNC(=O)c1cc2c(=O)[nH]c3ccccc3c2n1C,.,3%,.,.,.,.
CCc1ccc(C(=O)c2cn(CC(=O)Nc3cc(OC)ccc3OC)c3nc(C)ccc3c2=O)cc1,.,4%,.,.,.,.
Nc1nnc(CC(=O)N/N=C/c2cccc(OCCOc3ccccc3)c2)s1,69*,-9%,11%,41*,-2%,1%
CC(=O)c1cccc(NC(=O)C(OC(=O)/C=C/c2ccc3c(c2)OCO3)c2ccccc2)c1 (stereo not drawn),33,5%,8%,13,1%,-11%
CCOC(=O)C1CCCCN1C(=O)c1oc2c(Cl)cc(C)cc2c1C (stereo not drawn),118*,2%,-29%,46*,-9%,9%
O=C(O)CCn1c(SCc2ccccc2)nc2ccccc21,23*,2%,-5%,9,2%,-5%
Cc1cccc(N2C(=O)N3[C@H](c4ccc(Cl)cc4)[C@@H]4C(=O)N(C5CCCCC5)C(=O)[C@@H]4[C@]3(Cc3ccc(Cl)cc3)C2=O)c1,-11,1%,3%,-3,-4%,-2%
O=C(Nc1ccc2c(c1)C(=O)NC2=O)c1ccccc1Cl,6,5%,12%,12,8%,-8%
COc1ccc(OC)c(NC(=O)c2ccc(OC3CSC3)cc2)c1,28,0%,.,21*,-1%,1%
Cc1ccc(N=CC=C2OC(C)(C)C(C)(C)O2)c(C)c1,34,18%,-1%,10,5%,1%
O=C(Nc1ccc2c(c1)C(=O)NC2=O)c1ccc2ncsc2c1,92*,0%,7%,22*,0%,-1%
C/C(CC(=O)NC1CCCCC1)=N\NC(=O)c1ccccn1,64*,2%,-5%,39*,1%,-6%
Cc1ccc(CNC(=O)COC(=O)c2ccc(S(=O)(=O)N3CCCCCC3)cc2)cc1,.,1%,.,.,1%,.
CCC(=O)N1CCCc2cc(S(=O)(=O)N3CCC(C(=O)NC4CCCCC4)CC3)ccc21,.,-9%,.,.,.,.
SMILES,Shiga toxin inh,TbPYK inhibitor,NS1 inh,CHX counter,SARS PLP yeast,LmPK inhibitor
c1ccc(-c2ccccn2)nc1,-14,-1%,-5%,-3,-1%,1%
COCC(C)n1c(COc2ccccc2F)nnc1SCC(=O)Nc1oc(C)c2c(C)n[nH]c(=O)c12 (stereo not drawn),.,?,.,.,5%,.
COc1ccc(/C=c2\s/c(=C\C(=O)C(C)(C)C)[nH]c2=O)cc1O,7,-4%,-4%,15*,-1%,-1%
Cc1nc(-c2ccccc2Cl)sc1C(=O)/C=C/N(C)C,64,1%,9%,24*,0%,0%
COc1cccc(N=Cc2nc(-c3ccccc3)oc2OC(C)=O)c1,48*,-23%,-4%,8,-2%,-24%
CCOC(=O)c1csc(NC(=O)CC2CCCC2)n1,32*,3%,.,25*,0%,1%
CCc1ccc(Nc2nnc(SCC(=O)Nc3sccc3C(N)=O)s2)cc1,62*,-13%,20%,32*,-21%,3%
COc1ccc2c(c1)-c1nc(NC(=O)c3cccs3)sc1CC2,75*,-8%,?,24*,-38%,1%
Cc1ccc(NC(=O)O/N=C/c2ccc(Br)cc2)cc1,37,-13%,6%,11*,-5%,0%
CN(CC(=O)Nc1ccc(Cl)c(C(F)(F)F)c1)C(=O)CCNC(=O)c1ccco1,.,2%,.,.,2%,.
CN(c1ccc(C(=O)Nc2ccc(Cl)cn2)cc1)S(=O)(=O)c1ccccc1,20,2%,-48%,12,-2%,-4%
Cc1nc2ccccc2n1CCOc1ccccc1,21,1%,0%,12*,5%,3%
CCCOc1ccc(S(=O)(=O)NNC(=O)c2cc3ccccc3o2)cc1,12,0%,-20%,14*,-10%,2%
O=C(Nc1sc2c(c1C(=O)O)CCC2)c1ccccc1,143*,-13%,-188%,41*,4%,-22%
COc1ccccc1CNC(=O)c1ccc(N2CCCC2)c(NC(=O)NCCC(C)C)c1,.,-10%,.,.,.,.
Cc1nc2c(C)cccn2c1/C(O)=C1\C(=O)C(=O)N(CCN(C)C)C1c1cccs1 (stereo not drawn),.,-2%,.,.,.,.
CCCN(N=Nc1cccc([N+](=O)[O-])c1)c1cccc([N+](=O)[O-])c1,-12,0%,5%,-5,-4%,4%
C/C(=N/NC(=O)Cc1cccs1)c1ccco1,27*,?,4%,22*,-1%,6%
Nc1c(-c2ccc(Cl)cc2)cnc2ncnn12,23,6%,-9%,-2,-11%,-1%
Cc1ccc(C)c(CSc2nc3ccncc3n2CC(=O)Nc2ccc(C)c(C)c2)c1,-11,.,12%,9,3%,-2%
Cc1ccc(-c2nc3ccccc3[nH]2)cc1NC(=O)/C=C/c1ccco1,177*,-15%,-244%,85*,-15%,1%
O=C(Nc1nccs1)c1ccc(Br)cc1,133*,-1%,-21%,27*,14%,-6%
COc1ccccc1/C=C/C(=O)NC(=S)Nc1ccccn1,105*,-2%,-1%,45*,26%,6%
Cc1ccc2c(CSc3nnc(N)s3)cc(=O)oc2c1,60*,-4%,-2%,32*,-2%,-3%
COc1cc(NC(=O)C(C)C)ccc1NC(=O)c1cc2ccccc2o1,40*,-3%,-8%,24*,-3%,-5%
CC(=O)c1cnc2cc(-c3ccc(C)cc3)nn2c1C,13*,3%,-7%,26*,-2%,-15%
CC(=O)c1cccc(OCCCOc2cccc3cccnc23)c1,20,-1%,-36%,19*,-4%,-1%
O=Cc1ccccc1OCc1ccc2c(c1)OCO2,100*,?,-15%,46*,-14%,-4%
